An excerpt weighted towards active compounds, which were near 1.2% of everything screened.
RGS4-Gao reg: modulators of RGS4 binding to Galphao, primary screen, biochemical, multiplexed bead flow cytometry; Guanine nucleotide-binding protein G(o) subunit alpha (Homo sapiens), P09471; actives lie on both sides; binding response (% of control), % at 10 µM; 220,000 compounds, 0.33% hits; AID 1415, 2008; in the data active = binding response below about 49% or above about 150%; inactive = in between;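 note: fluorescent Galphao activated with aluminum fluoride binding bead-coupled RGS4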
Target sequence (P09471 whole entry, looked up): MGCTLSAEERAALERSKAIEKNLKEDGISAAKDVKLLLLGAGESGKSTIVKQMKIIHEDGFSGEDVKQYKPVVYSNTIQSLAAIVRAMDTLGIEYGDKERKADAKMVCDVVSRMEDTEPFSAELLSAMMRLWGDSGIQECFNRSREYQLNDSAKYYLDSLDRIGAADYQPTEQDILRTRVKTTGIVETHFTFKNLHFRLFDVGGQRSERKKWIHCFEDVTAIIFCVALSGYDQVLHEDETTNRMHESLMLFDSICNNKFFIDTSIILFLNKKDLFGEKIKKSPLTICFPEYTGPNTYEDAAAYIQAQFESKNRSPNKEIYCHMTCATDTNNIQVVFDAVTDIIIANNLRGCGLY
Avidin fluor: green autofluorescence of compounds with avidin beads – biophysical, 488/530 nm, flow cytometry, artefact control, profiling panel; compound fluorescence 488/530 nm; hits give high values; fluorescence (KMESF) at 10 µM; 220,000 compounds, 0.38% hits; AID 1775, 2009; in the data active = fluorescence above about 47
GSH fluor: compound fluorescence on glutathione beads, profiling panel, artefact control, biophysical, 488/530 nm, flow cytometry; 190,000 compounds, 0.25% hits; fluorescence (KMESF) at 10 µM; GSH beads flow cytometry, compound fluorescence 488/530 nm; hits give high values; AID 1776, 2009; in the data active = fluorescence above about 89;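 note: glutathione beads carrying GST-tagged Bcl family fusion proteins plus one bare bead set; values are compound well signal with DMSO vehicle wells as background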
RGS8-Gao reg: RGS8-Galphao binding modulators, primary screen, biochemical, multiplexed bead flow cytometry. Guanine nucleotide-binding protein G(o) subunit alpha (Homo sapiens), P09471. actives lie on both sides. response (percent of control binding), % at 10 µM. 220,000 compounds, 0.34% hits. AID 1423, 2008; in the data active = response below about 60% or above about 140%; inactive = in between;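 note: Galphao activated as the GDP aluminium fluoride complex binding bead-coupled RGS8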
RGS7-Gao reg: RGS7-Galphao binding modulators, primary screen, biochemical, multiplexed bead flow cytometry | binding response (% of control), % at 10 µM | 220,000 compounds, 0.35% hits | AID 1439, 2008 | actives lie on both sides; in the data active = binding response below about 49% or above about 150%; inconclusive = no clear call, values can overlap the other calls; inactive = in between;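 note: fluorescent Galphao held in activated GDP-AlF4 state binding bead-coupled RGS7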
RGS16-Gao HTS: modulators of RGS16 binding to Galphao, primary screen, biochemical, human proteins, multiplexed bead flow cytometry; bead-based flow cytometry RGS16-Galphao binding, fluorescence; actives lie on both sides; AID 1441, 2008; 220,000 compounds, 0.38% hits; binding response (% of control), % at 10 µM;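 note: Galphao activated by GDP with aluminum fluoride before binding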
Target sequence (O15492 whole entry, looked up): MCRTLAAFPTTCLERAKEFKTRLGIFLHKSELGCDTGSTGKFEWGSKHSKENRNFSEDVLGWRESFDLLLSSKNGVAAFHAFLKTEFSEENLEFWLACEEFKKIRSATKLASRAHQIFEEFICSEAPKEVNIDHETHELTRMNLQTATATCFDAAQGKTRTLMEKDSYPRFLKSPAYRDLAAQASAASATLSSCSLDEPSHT
Target sequence (P09471 whole entry, looked up): as the sequence (P09471 whole entry, looked up) above
RGS-Gao: modulators of RGS–Galpha-o binding, primary screen, biochemical, multiplexed beads, flow cytometry, RGS4/7/8/16/19; shares compounds with RGS16-Gao HTS; multiplexed bead flow cytometry; RGS4–Galpha-o binding response, % at 10 µM; 1,600 compounds, 99% hits; AID 1504, 2009;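 note: fluorescently labeled Galpha-o bound to GDP with aluminium fluoride binding biotinylated RGS beads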
Avidin counter: disruption of biotin probe capture by avidin, counter-screen for RGS protein interaction modulators, biochemical, flow cytometry, bead-based. AID 1783, 2009. shares compounds with RGS16-Gao HTS. streptavidin beads, fluorescein-biotin binding. inhibition, % at 10 µM. 1,700 tested, under 10 active;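 active = inhibition above 50%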;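 note: median green fluorescence of gated singlet beads compared with DMSO control wells; 0% = DMSO wells and 100% = complete loss of bead fluorescence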
RGS8-Gao single: RGS8-Galphao binding modulators, confirmation, biochemical, multiplexed bead flow cytometry, single concentration. shares compounds with RGS16-Gao HTS. 1,700 compounds, 3% hits. AID 1836, 2009. binding response (% of control), % at 10 µM. bead-based flow cytometry RGS8-Galphao binding, fluorescence; actives lie on both sides; in the data active = binding response below about 72% or above about 130%; inactive = in between;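 note: Galphao activated as GDP AlF4 complex before binding bead RGS8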
RGS7-Gao single: RGS7-Galphao binding modulators, confirmation, biochemical, multiplexed bead flow cytometry, single concentration; response (percent of control binding), % at 10 µM; bead-based flow cytometry RGS7-Galphao binding; actives lie on both sides; shares compounds with RGS16-Gao HTS; 1,700 compounds, 7.8% hits; in the data active = response below about 75% or above about 130%; inactive = in between;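 note: fluorescent Galphao activated with GDP and aluminum fluoride binding bead-coupled RGS7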
RGS16-Gao conf: modulators of RGS16-Galphao protein binding, confirmation, biochemical, single concentration, multiplexed bead flow cytometry | 1,700 compounds, 4% hits | shares compounds with RGS16-Gao HTS | response (% of control binding), % at 10 µM | bead-based flow cytometry; actives lie on both sides; in the data active = response below about 74% or above about 130%; inactive = in between;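 note: Galphao activated as the GDP aluminium fluoride complex binding bead-coupled RGS16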
RGS4-Gao confirm: modulators of RGS4-Galphao protein binding, confirmation, biochemical, single concentration, multiplexed bead flow cytometry. actives lie on both sides. 1,700 compounds, 4% hits. shares compounds with RGS16-Gao HTS. AID 1840, 2009. binding response (% of control), % at 10 µM; in the data active = binding response below about 74% or above about 130%; inactive = in between
RGS19-Gao conf: regulators of RGS19-Galphao binding, confirmation, biochemical, single point, multiplexed bead flow cytometry; 1,700 compounds, 5% hits; shares compounds with RGS16-Gao HTS; response (percent of control binding), % at 10 µM; bead-based flow cytometry RGS19-Galphao binding; actives lie on both sides; in the data active = response below about 50% or above about 160%; inactive = in between;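 note: 100% = no compound control and 0% = blank background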
The depositor's hits bear a star; ? = inconclusive; nt = no result given; [ ] = dose if it differs, or a comment. Unless noted, the rule behind the calls is not given here.

SMILES | RGS4-Gao reg | Avidin fluor | GSH fluor | RGS8-Gao reg | RGS7-Gao reg | RGS16-Gao HTS | RGS-Gao | Avidin counter | RGS8-Gao single | RGS7-Gao single | RGS16-Gao conf | RGS4-Gao confirm | RGS19-Gao conf
O=C(O)C1CCCCC1C(=O)Nc1cc(Cl)ccc1Cl (configuration not stated) | 87 | 5 | 30 | 59* | 49* | 99 | 87* | 1 | 100 | 102 | 101 | 102 | 105
N=C1C2=C3Sc4ccccc4N3CCCC2=NN1c1cccc(S(=O)(=O)O)c1 | -11* | -2 | nt | 8.6* | ? | -6.4* | nt | -1 | 100 | 97 | 100 | 99 | 85
O=C(Nc1ccccc1)Nc1snnc1C(=O)Nc1cccc(O)c1 | 16* | 2 | 15 | 24* | 16* | 12* | nt | 2 | 105 | 113 | 106 | 106 | 105
CCOc1ccc(-n2nc3c(SCCN4CCCC4)nnc(C)c3c2C)cc1 | 183*[activator] | 40 | 12 | 121 | 210*[activator] | 202*[activator] | nt | 0 | 99 | 88 | 97 | 91 | 92
O=C1CC(c2ccc(S(=O)(=O)NCCOc3ccccc3)cc2)CN1 (configuration not stated) | nt | nt | 33 | nt | nt | nt | nt | 2 | 101 | 97 | 100 | 97 | 103
Cc1csc(SCC(=O)NCc2ccccc2Cl)n1 | 97 | 10 | 20 | 100 | 94 | 97 | nt | nt | nt | nt | nt | nt | nt
CCNC(=O)Cn1c(=O)c(=O)n(Cc2ccccc2)c2ccc(Cl)cc21 | 162*[activator] | 57* | 15 | 84 | 171*[activator] | 243*[activator] | nt | 0 | 103 | 102 | 103 | 104 | 99
CC(=O)CC1=NC(C)(C)Cc2ccccc21 | 29* | 2 | 14 | 18* | 24* | 16* | nt | -2 | 102 | 109 | 104 | 104 | 100
CCc1ccccc1NCC(=O)Nc1ccc(Cl)c(C(F)(F)F)c1 | 94 | 7 | 6 | 76 | 92 | 20* | 94* | -3 | 114 | 101 | 114 | 103 | 96
CC(C)(C)NC(=O)NC(=O)CN1CCN(c2ncc(C(F)(F)F)cc2Cl)CC1 | nt | nt | 41 | nt | nt | nt | nt | 0 | 98 | 89 | 92 | 94 | 94
CCOc1ccc(-c2nnc3ccc(SC(C)C)nn23)cc1 | 104 | 7 | 18 | 104 | 107 | 110 | nt | nt | nt | nt | nt | nt | nt
CCc1ccc(OCC(=O)Nc2ncn[nH]2)cc1 | 93 | 8 | 11 | 94 | 87 | 94 | nt | nt | nt | nt | nt | nt | nt
S=C1N[C@H]2CCCC[C@@H]2N1 | 98 | 7 | nt | 98 | ? | 97 | nt | nt | nt | nt | nt | nt | nt
CN(C)S(=O)(=O)c1cccc(NC(=O)COC(=O)COc2ccc(Br)cc2)c1 | 93 | 20 | nt | 99 | ? | 98 | nt | nt | nt | nt | nt | nt | nt
CSCCC(NC(N)=O)C(=O)NCc1ccccc1Cl (configuration not stated) | 74 | 9 | 10 | 95 | 80 | -699* | 74* | -3 | 100 | 99 | 98 | 98 | 91
CC1(C(=O)N/N=C/c2ccc([N+](=O)[O-])o2)CC1(Br)Br (configuration not stated) | 88 | 7 | 14 | 78 | 84 | 13* | 88* | 2 | 101 | 98 | 98 | 101 | 90
O/N=C/c1ccc(OCc2ccccc2)c(Br)c1 | 84 | 7 | 9 | 74 | 82 | 3.0* | 84* | -2 | 101 | 104 | 100 | 103 | 106
Cn1c(C(=O)NCc2ccccc2)cc2oc3ccccc3c21 | 110 | 12 | 27 | 115 | 116 | nt | nt | 2 | 100 | 97 | 99 | 100 | 99
COc1ccccc1NC(=O)C1=C(C)NC(=O)NC1c1ccccc1F (configuration not stated) | 99 | 13 | 21 | 98 | 104 | 102 | nt | nt | nt | nt | nt | nt | nt
COc1ccc(-c2cnnn2-c2ccc(NC(=O)c3ccc(S(=O)(=O)N4CCCCC4)cc3)cc2)cc1 | 22* | -2 | 10 | 25* | 21* | 14 | nt | 0 | 100 | 99 | 98 | 99 | 103
O=CNn1cnc2c(oc3nc(-c4ccccc4)cc(-c4ccco4)c32)c1=O | 99 | 23 | 9 | 105 | 97 | 110 | nt | nt | nt | nt | nt | nt | nt
CCCc1cc(=O)[nH]c(SCC(=O)c2ccc3c(c2)NC(=O)CO3)n1 | 387*[activator] | 179* | nt | 150*[activator] | ? | 342*[activator] | nt | -1 | 99 | 84 | 92 | 88 | 78
CSCCC(NC(=O)c1cccc([N+](=O)[O-])c1)c1nc2ccccc2[nH]1 (configuration not stated) | 100 | 4 | 9 | 109 | 100 | 105 | nt | nt | nt | nt | nt | nt | nt
COc1cc(C(=O)N2CCC(O)(c3ccccc3)CC2)cc(OC)c1OC | nt | nt | 13 | nt | nt | nt | nt | -2 | 102 | 106 | 104 | 103 | 105
